Screening data from PubChem.
Hits are enriched below; roughly 4.6% of the tested compounds scored in any of these assays.
D1 ag: human D1 receptor agonism; 360,000 compounds, 1% hits; P21728; activation, % at 2 µM; HEK293 T-REx D1 cells, calcium flux, agonist mode; in the data active = activation above about 30%
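Agonism was scored from calcium flux recorded over 180 s (1 read/s) after pintool compound addition, following a 10-cycle baseline. Cells were inducible force-coupled HEK293 TREx D1, plated overnight at 30 C and loaded with no-wash calcium dye.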
D1 antagonist: human D1 dopamine receptor antagonism; P21728; HEK293 TREx D1 cells, calcium flux, dopamine EC80; stronger effect = lower value; activity change, negative = inhibition, % at 10 µM; 360,000 compounds, 3.2% hits; AID 504652; in the data active = activity change below about -30%
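Calcium flux readout: force-coupled, inducible Hek293 Trex D1 line, cells induced overnight at 30 C with tetracycline, dye-loaded 30–90 min at RT. Antagonism scored against EC80 dopamine challenge given 180 s after compound.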
TRHR agonist-1: activates the human TRH receptor; P34981; TRHR cells, calcium flux fluo-8, FDSS agonist mode; activation, % at 2 µM; 360,000 compounds, 0.18% hits; in the data active = activation above about 30%
Target sequence (P34981 whole entry, looked up): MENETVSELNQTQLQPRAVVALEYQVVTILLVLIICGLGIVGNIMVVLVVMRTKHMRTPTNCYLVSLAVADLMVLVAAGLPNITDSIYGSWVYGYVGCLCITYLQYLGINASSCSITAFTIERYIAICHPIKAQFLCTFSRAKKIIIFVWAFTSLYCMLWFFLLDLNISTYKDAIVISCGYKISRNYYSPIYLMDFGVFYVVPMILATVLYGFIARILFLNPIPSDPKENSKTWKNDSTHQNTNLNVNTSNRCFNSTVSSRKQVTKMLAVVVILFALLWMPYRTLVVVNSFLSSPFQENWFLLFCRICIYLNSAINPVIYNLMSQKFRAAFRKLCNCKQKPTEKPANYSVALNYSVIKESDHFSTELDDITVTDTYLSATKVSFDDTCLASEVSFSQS
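Steps: seed TRHR cells overnight; add fluo-8 no-wash Ca dye, RT 30 min–1.5 h; record 10 s baseline; pin-transfer compounds; monitor fluorescence 1 cycle/s for the agonist window. Calcium increases flag candidate agonists.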
TRHR enhancer-1: allosteric enhancers of human TRH receptor | AID 493056 | P34981 | 360,000 compounds, 0.66% hits | TRHR cells, fluo-8 calcium fluorescence, EC20 TRH enhancement | enhancement, % at 2 µM; in the data active = enhancement above about 30%
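TRHR-expressing cells loaded with fluo-8 calcium dye were read kinetically (ex 480/em 530) during compound addition, then stimulated with an EC20 of TRH (10 nM final). Enhancement of the Gq-mediated intracellular calcium response was scored.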
D1 PAM: potentiators of human D1 dopamine receptor; potentiation, % at 10 µM; HEK293 TREx D1 cells, calcium flux, dopamine EC20 potentiation; P21728; AID 504651; 360,000 compounds, 0.036% hits; in the data active = potentiation above about 30%
TRHR enhancer-2: confirmation of human TRH receptor allosteric enhancers | TRH receptor cell assay, enhancer confirmation qHTS | shares compounds with TRHR enhancer-1 | activity change, negative = inhibition, % at 46.1 µM | 970 tested, under 10 active;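 note: compound effect scored on response to added TRH at EC20 of 10 nM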
TRHR agonist-2: human TRH receptor agonism confirmation. shares compounds with TRHR enhancer-1. TRHR-expressing cells, agonist activation read-out. Potency, µM (series often up to 46.1 µM), usual class: activators. 970 compounds, 8% hits. AID 493078; note: nearly all actives have a fitted effect of over 75% in size
Hits are given with their value; . = inactive; ? = inconclusive; / = no result shown. Unless noted, calls come from the whole dose curve; as a rule, active = well fitted curve in the direction sought with a large enough effect; inconclusive = small, poorly fitted or top-dose-only effect, or another doubt; inactive = no such curve, though single readings can be large; an effect the other way counts as inactive or inconclusive.

SMILES	D1 ag	D1 antagonist	TRHR agonist-1	TRHR enhancer-1	D1 PAM	TRHR enhancer-2	TRHR agonist-2
O=C(Nc1cc(C(F)(F)F)ccc1N1CCOCC1)C1CC1	.	.	.	49	.	.	.
O=[N+]([O-])c1ccccc1N/N=C1\CC2CC=CC12 (stereo unspecified)	.	.	.	.	.	/	/
CCOc1ccc(C(=O)Nc2cccc(-c3nc4cccnc4s3)c2C)cc1OCC	.	.	.	.	.	/	/
COc1ccc(C(=O)NCCc2nnc3ccc(SCC(=O)NCc4ccccc4)nn23)cc1	.	.	.	64	.	.	.
Nc1c(C(=O)N/N=C/c2cccnc2)oc2nc(-c3ccccc3)cc(-c3ccco3)c12	.	.	.	.	.	/	/
CC(=O)Oc1ccc2c(c1)O/C(=C\c1ccncc1)C2=O	65	.	.	.	.	.	?
COc1ccccc1CNC(=O)CSc1nnc(C)c2c(C)n(-c3ccccc3)nc12	.	.	.	.	.	/	/
COc1ccc(N(C)C(=O)NCc2noc3ccc(C)cc23)c(OC)c1	.	.	.	.	.	/	/
CCCCN(CC)C(=O)CSc1nc2c(sc3ccccc32)c(=O)n1CCc1ccccc1	.	.	.	.	.	/	/
COc1ccc(C)cc1S(=O)(=O)N1CCC2(CC1)OCCN2S(=O)(=O)c1cccs1	.	.	.	66	.	?	.
COc1ccc(NS(=O)(=O)c2ccc(C)c(NC(=O)CN3C(=O)NC4(CCCC4)C3=O)c2)cc1	.	.	.	.	.	/	/
CC(C)CC(C(=O)NC(C)(C)C)N(Cc1cccs1)C(=O)c1snc(C(N)=O)c1N (stereo unspecified)	.	.	.	.	.	/	/
O=S(=O)(CCN1CCN(c2ccccn2)CC1)c1ccc(F)cc1	.	.	.	.	.	/	/
Cc1cccc(C)c1NC(=O)COC(=O)c1ccccc1Nc1ccccc1	.	.	35	.	.	.	.
CC[C@H](C)[C@@H](C(=O)NCCCCCCCCCCC(=O)N1CCN(C(=O)OC(C)(C)C)CC1)n1cc(CCCCN=C(NC(=O)OC(C)(C)C)NC(=O)OC(C)(C)C)nn1	.	.	.	.	.	/	/
C/C(=N\NC(=O)Cc1ccc(Cl)cc1)c1ccc(F)cc1	.	.	.	.	.	/	/
COc1cc(Nc2c3c(nc4ccccc24)CCC3)cc(OC)c1OC	.	.	.	.	.	/	/
N#Cc1c(N)nc(SCC(=O)OCc2ccccc2)c(C#N)c1-c1ccco1	.	.	.	65	.	.	.
COc1ccc(-c2cc(C(=O)N/N=C/c3cccnc3)c3cc(C)cc(C)c3n2)cc1	.	.	.	.	.	/	/
COC(=O)COc1ccc(S(=O)(=O)Nc2cc([N+](=O)[O-])ccc2C)cc1	.	.	.	45	.	.	.
O=c1[nH]c(-c2ccc(O)cc2)nc2scc(-c3cccs3)c12	.	.	.	46.5	.	.	.
COc1ccc(S(=O)(=O)N2CCC(N3CCCCC3)CC2)cc1	.	.	.	.	.	/	/
CCOC(=O)C1CCN(c2c(N3CCCC(C(=O)OCC)C3)c(=O)c2=O)CC1 (stereo unspecified)	.	.	.	.	.	/	/
O=C(OCC(=O)N1CCN(c2ccccc2)CC1)c1ccc2ccccc2n1	.	.	.	41	.	.	.
Cc1nc(-n2nc(C)c(CCC(C)C)c2C)sc1C(=O)Nc1cccc(Cl)c1C	.	.	.	.	.	/	/
SMILES	D1 ag	D1 antagonist	TRHR agonist-1	TRHR enhancer-1	D1 PAM	TRHR enhancer-2	TRHR agonist-2
COC(=O)N/N=C/c1ccc(-c2ccccc2Cl)o1	.	.	.	.	.	/	/
CC(=N/O)/C(C)=N\NC(=O)c1ccccn1	.	.	.	59.7	.	.	.
O=C(NCc1cn(-c2ccccc2)nc1-c1ccccc1)c1ccc([N+](=O)[O-])cc1	.	.	.	43.9	.	.	.
CC(=O)NS(=O)(=O)c1ccc(NC(=O)c2ccc(Cl)cc2[N+](=O)[O-])cc1	.	.	.	50	.	.	.
O=c1c2ccccc2c(/C=N/NS(=O)(=O)c2ccccc2)c(O)n1-c1ccccn1	.	.	31.6	.	.	.	.
CCCNc1ncnc2nc[nH]c12	.	.	.	.	.	/	/
COc1ccc(CNCc2cccc3ccccc23)cc1	.	.	.	51.9	.	?	?
Cc1[nH]nc2c1C1(C(=O)Nc3ccc([N+](=O)[O-])cc31)C(C#N)=C(N)O2 (stereo unspecified)	.	/	.	116	.	.	.
CCc1cc(-c2n[nH]c(C)c2-c2nc(C)cs2)c(O)cc1OC	.	.	.	45	.	?	.
COc1ccccc1OCC(=O)N(Cc1ccc(Cl)cc1)CC1CCCO1 (stereo unspecified)	.	.	.	.	.	/	/
O=C(O)C=C1CCN(c2ncc(C(F)(F)F)cc2Cl)CC1	.	.	.	43.1	.	.	.
O=C(O)c1ccccc1-c1nc(-c2ccccc2)c(-c2ccccc2)[nH]1	.	.	.	.	.	/	/
Cc1nc2cc(O)ccc2n1C	.	.	.	61	.	.	.
CCn1c2ccccc2c2cc(N)ccc21	.	.	.	.	.	/	/
O=C(COc1ccc(Br)cc1)OCCN1CCCCC1	.	.	30.0	.	.	.	.
O=C(Cc1nc2ccccc2[nH]c1=O)c1ccccc1	52	.	31	.	.	.	?
COc1ccccc1/C=N/OCc1cc(C(C)=O)ccc1OC	.	.	.	55.7	.	.	.
O=C(c1ccc2c(c1)OCO2)C1CCCN(C(=O)c2cnn(Cc3ccccc3)c2)C1 (stereo unspecified)	.	.	.	41.2	.	.	.
COc1ccc(CNC(=O)CN2C(=O)c3cccnc3Oc3ccc(C)cc32)cc1	.	.	.	.	.	/	/
OC(COc1ccccc1)CN1CCCCCC1 (stereo unspecified)	.	.	.	42.2	.	?	.
Cc1ccc(S(=O)(=O)N2CCOCC2)cc1NC(=O)CN1CCC(Cc2ccccc2)CC1	.	.	.	.	.	/	/
CSc1ncc(C(=O)NCc2ccc(C)cc2)c(C)n1	.	.	.	.	.	/	/
Cc1ccc2c(=O)c(C(=O)c3cccc(Cl)c3)cn(CC(=O)NCc3ccc(F)cc3)c2n1	.	.	.	.	.	/	/
Cc1cc(C)c(C(=O)NC2CC(C)(C)Cc3c2cnn3-c2cccc(F)c2)[nH]1 (stereo unspecified)	.	.	.	.	.	/	/
O=C(CNC(=O)c1[nH]cnc1C(=O)NC(c1ccccc1)c1ccccc1)OCc1ccccc1	.	.	.	.	.	/	/
Cc1c(NC(=S)NC(=O)c2cccc3ccccc23)cccc1C(=O)O	.	.	.	65	.	.	.
